The text below walks through data of PubChem BioAssay (NCI).

About 83,000 compounds went through this panel and 20% of them were active in at least one assay; those are over-represented in the sample as a whole.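 96-well plates, one dose, 48 hours. Percent growth reported; active if below 10.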 A number with no mark means an inactive call. Activity calls are given as the source filed them.

Test systems include EKVX NSCLC; SN12C renal; UO-31 renal; TK-10 renal; ACHN renal; CAKI-1 renal; A498 renal; CCRF-CEM leukemia; SR leukemia; RPMI-8226 leukemia; OVCAR-8 ovarian; OVCAR-5 ovarian; OVCAR-4 ovarian; SK-OV-3 ovarian; IGROV1 ovarian; OVCAR-3 ovarian; HS 578T breast; NCI/ADR-RES ovarian; MOLT-4 leukemia.
Test in all cases: NCI-60 one-dose screen, 48 h (100 = growth as untreated, 0 = no growth, -100 = all killed)
Holding throughout (conditions): 10 µM unless noted

Take `Cc1cc(NCc2cc(Nc3ccnc4cc(Cl)ccc34)ccc2F)nc(N2CCOCC2)n1`: the growth in the test on EKVX NSCLC was 54.3%; in the test with SN12C renal, 31.4%; in the test with UO-31 renal it was -47.8% (active); in the test on TK-10 renal it was -10.4% (active); in the test with ACHN renal it was -79.5% (active); in the test with CAKI-1 renal, 60.3%. Besides, the growth in the test with A498 renal was 51.7%; with CCRF-CEM leukemia, 1.04% (active); in the test on SR leukemia, -13% (active); with RPMI-8226 leukemia, 29.4%; in the test on OVCAR-8 ovarian it was 36.3%; in the test with OVCAR-5 ovarian, 76.5%. Also, the growth in the test on OVCAR-4 ovarian was 7.29% (active); in the test with SK-OV-3 ovarian, 0.55% (active); in the test with IGROV1 ovarian it was 49.7%; in the test on OVCAR-3 ovarian, 16.1%; with HS 578T breast, 16.5%; with NCI/ADR-RES ovarian, 25%.
For `S=C(c1ccc2c(c1)OCO2)N1CCN(c2ccccc2Cl)CC1`, the growth in the test on EKVX NSCLC is 124%; with SN12C renal, 110%; with UO-31 renal, 79.4%; in the test with TK-10 renal it was 105%; with ACHN renal it was 99%; with CAKI-1 renal it was 83.8%. For the same compound, the growth in the test with A498 renal was 97%; in the test on CCRF-CEM leukemia, 96.1%; in the test on MOLT-4 leukemia it was 95.8%; with RPMI-8226 leukemia it was 85.9%; in the test with OVCAR-8 ovarian, 102%; in the test on OVCAR-5 ovarian it was 97.6%. Further, the growth was 98.7% with OVCAR-4 ovarian; 102% in the test on SK-OV-3 ovarian; 101% in the test with IGROV1 ovarian; 112% in the test on OVCAR-3 ovarian; 107% with HS 578T breast; 99.7% with NCI/ADR-RES ovarian.
Turning to `O=c1[nH]c2ccccc2n1C1CCN(CCOc2ccccc2)CC1`, the growth was 99.7% in the test with EKVX NSCLC; 97.3% in the test on SN12C renal; 64.6% with UO-31 renal; 98.7% in the test on TK-10 renal; 90.9% with ACHN renal; 98.8% with CAKI-1 renal. Further, the growth in the test with A498 renal is 63.7%; with CCRF-CEM leukemia, 74.3%; in the test on MOLT-4 leukemia it was 86.4%; in the test with RPMI-8226 leukemia, 41.5%; in the test on OVCAR-8 ovarian, 79%; in the test on OVCAR-5 ovarian it was 104%. In addition, the growth with OVCAR-4 ovarian is 66.7%; in the test on SK-OV-3 ovarian, 91.8%; in the test on OVCAR-3 ovarian, 65.4%; in the test with HS 578T breast it was 54.6%; in the test on NCI/ADR-RES ovarian, 94.1%.
As for `N#CC1=C(c2ccc(Br)cc2)NC(SCC(=O)c2ccc(Br)cc2)NC1=O` (stereo not drawn), the growth is 104% with EKVX NSCLC; 109% in the test with SN12C renal; 89.9% in the test on UO-31 renal; 118% in the test with TK-10 renal; 109% in the test with ACHN renal; 97.1% with CAKI-1 renal. In addition, the growth is 80.1% with A498 renal; 92% in the test with MOLT-4 leukemia; 101% with SR leukemia; 107% in the test with RPMI-8226 leukemia; 103% in the test with OVCAR-8 ovarian; 101% in the test with OVCAR-5 ovarian. The growth was 101% in the test on OVCAR-4 ovarian; 110% in the test on SK-OV-3 ovarian; 114% with IGROV1 ovarian; 102% with OVCAR-3 ovarian; 97% in the test with HS 578T breast; 107% in the test on NCI/ADR-RES ovarian.
For the compound `CN(c1ccccc1)c1ccc2c(c1)OCCC21CC1Nc1cnccc1C(=O)O` (stereo not drawn), the growth in the test on EKVX NSCLC is 93.1%; with SN12C renal, 82.9%; with UO-31 renal, 87.4%; in the test with TK-10 renal, 79.5%; in the test on ACHN renal it was 66.7%; in the test on CAKI-1 renal it was 76.3%. The growth with A498 renal is 59.7%; in the test on CCRF-CEM leukemia it was 47.2%; in the test on MOLT-4 leukemia, 45.8%; with RPMI-8226 leukemia, 82.6%; in the test with OVCAR-8 ovarian it was 54.9%; in the test on OVCAR-5 ovarian it was 96.2%. Also, the growth was 75.3% in the test on OVCAR-4 ovarian; 69.1% in the test with SK-OV-3 ovarian; 75.1% with IGROV1 ovarian; 77.1% in the test on OVCAR-3 ovarian; 80.8% in the test with HS 578T breast; 73.8% with NCI/ADR-RES ovarian.
As to `CC(C)(C)C(CCc1ccc(Cl)cc1)N1CCN(C2CCCCC2)CC1` (stereo not drawn), the growth in the test on EKVX NSCLC is 70.1%; in the test on SN12C renal, 45.7%; with UO-31 renal, 32.6%; in the test with TK-10 renal it was 96.2%; in the test on ACHN renal, 51.3%; in the test with CAKI-1 renal, 35.8%. In addition, the growth with A498 renal is 78%; in the test with CCRF-CEM leukemia, 25.9%; with SR leukemia, -13.2% (active); in the test with RPMI-8226 leukemia, 24.4%; in the test with OVCAR-8 ovarian, 60.3%; with OVCAR-5 ovarian it was 60.2%. Further, the growth in the test on OVCAR-4 ovarian was 42.6%; with SK-OV-3 ovarian it was 59.9%; in the test on IGROV1 ovarian, 62.8%; in the test on OVCAR-3 ovarian it was 41.6%; in the test on HS 578T breast, 68.9%; with NCI/ADR-RES ovarian it was 60.6%.
For `CC1OC(O[C@H]2/C=C/C=C/C=C/C=C/C=C/C=C/C=C/[C@H](C)[C@@H](O)[C@@H](C)[C@H](C)OC(=O)CC(O)CC(O)CCC(O)C(O)CC(O)C[C@]3(O)C[C@H](O)C(C(=O)O)C(C2)O3)C(O)[C@H](N)C1O` (stereo partly drawn), the growth in the test with EKVX NSCLC is -14.3% (active); in the test with SN12C renal it was -84.1% (active); in the test on UO-31 renal it was -94.3% (active); in the test with TK-10 renal it was -40.7% (active); in the test with ACHN renal, -80.3% (active); in the test with CAKI-1 renal, 36.1%. Moreover, the growth was 9.81% (active) in the test on A498 renal; 36.8% in the test with CCRF-CEM leukemia; 23.8% with OVCAR-8 ovarian; -21% (active) with OVCAR-5 ovarian; 38% in the test with SK-OV-3 ovarian; 16.6% in the test with IGROV1 ovarian. The growth in the test on OVCAR-3 ovarian is -42.3% (active); in the test on HS 578T breast, -18.7% (active); with NCI/ADR-RES ovarian it was -29.9% (active).
Take `OC(c1cccc(-n2ccc(C(F)(F)F)n2)c1)c1cnccc1NC1CCCCCC1` (stereo not drawn): the growth in the test with EKVX NSCLC is 72.6%; with SN12C renal, 47.8%; in the test with UO-31 renal, 41.5%; in the test with TK-10 renal, 86.7%; with ACHN renal, -32.2% (active); in the test with CAKI-1 renal, 66.5%. The growth in the test on A498 renal is 60.4%; with CCRF-CEM leukemia it was 8.54% (active); with MOLT-4 leukemia, -14.2% (active); with RPMI-8226 leukemia it was -33.4% (active); in the test on OVCAR-8 ovarian, 6.25% (active); in the test with OVCAR-5 ovarian, 15.2%. In addition, the growth is 40.8% with OVCAR-4 ovarian; 38.5% with IGROV1 ovarian; 52.4% with OVCAR-3 ovarian; 49.8% with HS 578T breast; 30% in the test with NCI/ADR-RES ovarian.
Regarding `COC(=O)c1ccc(CSc2nnc(-c3c(C)nc4ccc(C)cn34)o2)cc1`, the growth was 102% in the test on EKVX NSCLC; 99.2% with SN12C renal; 85.9% in the test on UO-31 renal; 113% in the test with TK-10 renal; 98.3% in the test with ACHN renal; 92.9% with CAKI-1 renal. Further, the growth in the test with A498 renal was 93.5%; in the test on CCRF-CEM leukemia, 106%; in the test with MOLT-4 leukemia it was 94.4%; in the test with RPMI-8226 leukemia, 88.4%; with OVCAR-8 ovarian, 103%; with OVCAR-5 ovarian, 106%. Moreover, the growth with OVCAR-4 ovarian is 94%; in the test with IGROV1 ovarian it was 109%; with OVCAR-3 ovarian, 119%; in the test with HS 578T breast, 105%; in the test with NCI/ADR-RES ovarian, 89.7%.
In the case of `Cc1nn(-c2ccccc2)c2nc3c(c(-c4ccc(Cl)cc4)c12)CNC1(CCSCC1)N3`, the growth is 94% in the test on EKVX NSCLC; 108% in the test on SN12C renal; 94.9% in the test with UO-31 renal; 107% in the test on TK-10 renal; 103% with ACHN renal; 95.4% in the test on CAKI-1 renal. The growth in the test with A498 renal is 89.1%; in the test on CCRF-CEM leukemia it was 118%; in the test on SR leukemia, 96.8%; with RPMI-8226 leukemia, 109%; in the test with OVCAR-8 ovarian, 105%; in the test on OVCAR-5 ovarian, 98.2%. For the same compound, the growth in the test with OVCAR-4 ovarian is 98.9%; in the test on SK-OV-3 ovarian it was 98.9%; with IGROV1 ovarian it was 99.1%; with OVCAR-3 ovarian, 104%; in the test with HS 578T breast, 99.8%.
